Measurements taken from PubChem BioAssay AID1159580 (chemical genetic matrix, 2015).
The whole screen tested about 5,500 compounds, of which about 2,000 (36%) were called active. Another 18% or so got no clear call; they are omitted. Cut-off read from the data, not from the text of the source: active = normalized growth mostly below about 0.91 (no sharp cut-off); inconclusive = no clear call, values can overlap the other calls; inactive = mostly above about 0.92. This is one part of the list.

Test: chemical genetic growth profiling, strain panel (AID 1159580);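 note: tested at 20 µM; growth read once vehicle control cultures reached saturation at 30 °C; 1 = growth at the plate median or of vehicle wells; lower values mean less growth of the strain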
Conditions: S. cerevisiae deletion strains, growth OD

Measured: normalized growth

OC(COc1ccc(F)cc1)(c1ccc(Cl)cc1)c1ccc(Cl)cc1
inactive: locus YAR019C, strain CDC15, stronger effect = lower value 0.991 | locus YBL105C, strain PKC1, stronger effect = lower value 0.985 | locus YBR135W, strain CKS1, stronger effect = lower value 0.984 | locus YBR136W, strain MEC1, stronger effect = lower value 1 | locus YBR160W, strain CDC28, stronger effect = lower value 0.982 | locus YDL017W, strain CDC7, stronger effect = lower value 0.988 | locus YDL028C, strain MPS1, stronger effect = lower value 0.985 | locus YDL101C, strain DUN1, stronger effect = lower value 0.974 | locus YDL108W, strain KIN28, stronger effect = lower value 0.978 | locus YDL132W, strain cdc53, stronger effect = lower value 0.987 | locus YDL214C, strain PRR2, stronger effect = lower value 0.985 | locus YDR052C, strain DBF4, stronger effect = lower value 0.989 | locus YDR054C, strain cdc34, stronger effect = lower value 0.993 | locus YDR226W, strain ADK1, stronger effect = lower value 0.983 | locus YDR477W, strain SNF1, stronger effect = lower value 0.996 | locus YER123W, strain YCK3, stronger effect = lower value 0.96 | locus YER133W, strain GLC7, stronger effect = lower value 0.987 | locus YFL009W, strain cdc4, stronger effect = lower value 0.993 | locus YFL029C, strain CAK1, stronger effect = lower value 0.988 | locus YFR003C, strain YPI1, stronger effect = lower value 0.989 | locus YFR019W, strain FAB1, stronger effect = lower value 1 | locus YFR028C, strain CDC14, stronger effect = lower value 0.986 | locus YGR040W, strain KSS1, stronger effect = lower value 0.981 | locus YGR052W, strain FMP48, stronger effect = lower value 1.08 | locus YGR092W, strain DBF2, stronger effect = lower value 0.962 | locus YHR030C, strain SLT2, stronger effect = lower value 1.07 | locus YHR079C, strain IRE1, stronger effect = lower value 1.08 | locus YHR082C, strain KSP1, stronger effect = lower value 1.07 | locus YHR205W, strain SCH9, stronger effect = lower value 0.964 | locus YIL147C, strain SLN1, stronger effect = lower value 0.98 | locus YJL095W, strain BCK1, stronger effect = lower value 1.08 | locus YJL128C, strain PBS2, stronger effect = lower value 0.939 | locus YJL157C, strain FAR1, stronger effect = lower value 0.988 | locus YJR016C, strain ILV3, stronger effect = lower value 0.984 | locus YJR066W, strain TOR1 (second series), stronger effect = lower value 0.971 | locus YJR066W, strain TOR1, stronger effect = lower value 1.12 | locus YKL048C, strain ELM1, stronger effect = lower value 0.984 | locus YKL067W, strain YNK1, stronger effect = lower value 0.988 | locus YKL101W, strain HSL1, stronger effect = lower value 0.98 | locus YKL193C, strain SDS22, stronger effect = lower value 0.991 | locus YKL203C, strain TOR2, stronger effect = lower value 1.08 | locus YLR113W, strain HOG1, stronger effect = lower value 0.957 | locus YLR133W, strain CKI1, stronger effect = lower value 0.989 | locus YLR403W, strain SFP1, stronger effect = lower value 1 | locus YML070W, strain DAK1, stronger effect = lower value 0.99 | locus YMR001C, strain CDC5, stronger effect = lower value 0.984 | locus YMR205C, strain PFK2 (second series), stronger effect = lower value 0.995 | locus YMR277W, strain FCP1, stronger effect = lower value 0.992 | locus YNL006W, strain LST8, stronger effect = lower value 0.998 | locus YNL020C, strain ARK1, stronger effect = lower value 0.988 | locus YNL161W, strain CBK1, stronger effect = lower value 0.988 | locus YNL183C, strain NPR1, stronger effect = lower value 1.09 | locus YNL207W, strain RIO2, stronger effect = lower value 0.997 | locus YNL222W, strain SSU72, stronger effect = lower value 0.991 | locus YNL307C, strain MCK1 (second series), stronger effect = lower value 0.981 | locus YOL078W, strain AVO1, stronger effect = lower value 0.994 | locus YOL136C, strain PFK27, stronger effect = lower value 0.966 | locus YOR061W, strain CKA2, stronger effect = lower value 0.988 | locus YOR119C, strain RIO1, stronger effect = lower value 1.02 | locus YOR231W, strain MKK1, stronger effect = lower value 1.06 | locus YOR329C, strain SCD5, stronger effect = lower value 0.984 | locus YPL031C, strain PHO85, stronger effect = lower value 0.981 | locus YPL153C, strain RAD53, stronger effect = lower value 0.984 | locus YPL204W, strain HRR25, stronger effect = lower value 0.986 | locus YPL209C, strain IPL1, stronger effect = lower value 0.992 | locus YPL256C, strain CLN2, stronger effect = lower value 1.07 | locus YPR025C, strain CCL1, stronger effect = lower value 0.992 | locus YPR106W, strain ISR1, stronger effect = lower value 0.983 | locus YPR111W, strain DBF20, stronger effect = lower value 0.984 | strain NNK1, stronger effect = lower value 0.992 | strain TSCII, stronger effect = lower value 0.991
